In PubChem BioAssay AID1159580 (chemical genetic matrix, 2015):
Several values for one entry are separate records, joined by “and”; a condition that tells them apart may be missing. Equal entries are not always repeated. In all, about 5,500 compounds went through this assay and about 2,000 (36%) were called active. Another 18% or so got no clear call; they are omitted. No stated cut-off is given here; in the data, active means normalized growth mostly below about 0.91 (no sharp cut-off); inconclusive means no clear call, values can overlap the other calls; inactive means mostly above about 0.92. This is one part of the list.

Experiment: chemical genetic growth profiling, strain panel (AID 1159580);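 further: tested at 20 µM; growth read once vehicle control cultures reached saturation at 30 °C; 1 = growth at the plate median or of vehicle wells; lower values mean less growth of the strain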
Conditions: growth OD

Measured: normalized growth

COc1ccc(C(=O)N2CCCC2=O)cc1
inactive: S. cerevisiae deletion strains, locus YJR075W, strain HOC1, hits give low values 0.99 | S. cerevisiae deletion strains, locus YKL009W, strain mrt4, hits give low values 0.97 | S. cerevisiae deletion strains, locus YKL068W, hits give low values 0.976 | S. cerevisiae deletion strains, locus YKL085W, strain MDH1 (second series), hits give low values 0.984 | S. cerevisiae deletion strains, locus YKL085W, strain MDH1, hits give low values 0.984 | S. cerevisiae deletion strains, locus YKL160W, strain elf1, hits give low values 0.952 | S. cerevisiae deletion strains, locus YKL190W, strain CNB1, hits give low values 0.993 | S. cerevisiae deletion strains, locus YKR001C, strain vps1, hits give low values 0.968 | S. cerevisiae deletion strains, locus YKR026C, strain gcn3, hits give low values 0.976 | S. cerevisiae deletion strains, locus YKR091W, strain srl3, hits give low values 0.969 | S. cerevisiae deletion strains, locus YLL001W, strain dnm1, hits give low values 0.963 | S. cerevisiae deletion strains, locus YLL026W, hits give low values 0.98 | S. cerevisiae deletion strains, locus YLL041C, strain sdh2, hits give low values 0.986 | S. cerevisiae deletion strains, locus YLR027C, strain aat2, hits give low values 0.963 | S. cerevisiae deletion strains, locus YLR039C, strain RIC1, hits give low values 0.947 | S. cerevisiae deletion strains, locus YLR058C, strain SHM2, hits give low values 0.978 | S. cerevisiae deletion strains, locus YLR102C, strain apc9, hits give low values 0.979 | S. cerevisiae deletion strains, locus YLR221C, strain rsa3, hits give low values 0.945 | S. cerevisiae deletion strains, locus YLR258W, strain gsy2, hits give low values 0.98 | S. cerevisiae deletion strains, locus YLR262C, strain YPT6 (second series), hits give low values 0.967 | S. cerevisiae deletion strains, locus YLR262C, strain YPT6, hits give low values 0.902 | S. cerevisiae deletion strains, locus YLR268W, strain sec22, hits give low values 0.971 | S. cerevisiae deletion strains, locus YLR320W, strain mms22, hits give low values 0.933 | S. cerevisiae deletion strains, locus YLR330W, strain CHS5, hits give low values 0.986 | S. cerevisiae deletion strains, locus YLR342W, strain FKS1 (second series), hits give low values 0.995 | S. cerevisiae deletion strains, locus YLR342W, strain FKS1, hits give low values 0.99 | S. cerevisiae deletion strains, locus YLR357W, strain rsc2, hits give low values 0.991 | S. cerevisiae deletion strains, locus YLR370C, strain arc18, hits give low values 0.963 | S. cerevisiae deletion strains, locus YLR371W, strain rom2, hits give low values 0.993 | S. cerevisiae deletion strains, locus YLR384C, strain iki3, hits give low values 0.958 | S. cerevisiae deletion strains, locus YLR418C, strain cdc73, hits give low values 0.967 | S. cerevisiae deletion strains, locus YML016C, strain PPZ1, hits give low values 0.983 | S. cerevisiae deletion strains, locus YML032C, strain rad52, hits give low values 1 | S. cerevisiae deletion strains, locus YML120C, strain ndi1, hits give low values 0.94 | S. cerevisiae deletion strains, locus YML124C, strain tub3, hits give low values 0.994 | S. cerevisiae deletion strains, locus YMR058W, strain fet3, hits give low values 0.971 | S. cerevisiae deletion strains, locus YMR078C, strain ctf18, hits give low values 0.974 | S. cerevisiae deletion strains, locus YMR125W, strain sto1, hits give low values 0.973 | S. cerevisiae deletion strains, locus YMR129W, hits give low values 0.986 | S. cerevisiae deletion strains, locus YMR205C, strain PFK2, hits give low values 0.971 | S. cerevisiae deletion strains, locus YMR223W, strain ubp8, hits give low values 0.995 | S. cerevisiae deletion strains, locus YMR231W, strain pep5, hits give low values 0.978 | S. cerevisiae deletion strains, locus YMR263W, strain SAP30, hits give low values 0.964 | S. cerevisiae deletion strains, locus YMR307W, strain GAS1, hits give low values 0.99 | S. cerevisiae deletion strains, locus YNL067W, strain RPL9B, hits give low values 0.974 | S. cerevisiae deletion strains, locus YNL071W, strain lat1, hits give low values 0.982 | S. cerevisiae deletion strains, locus YNL128W, strain TEP1, hits give low values 0.979 | S. cerevisiae deletion strains, locus YNL153C, strain GIM3, hits give low values 0.965 and 1.01 | S. cerevisiae deletion strains, locus YNL175C, strain NOP13, hits give low values 1 | S. cerevisiae deletion strains, locus YNL197C, strain WHI3, hits give low values 1.01 | S. cerevisiae deletion strains, locus YNL209W, strain ssb2, hits give low values 0.984 | S. cerevisiae deletion strains, locus YNL224C, strain SQS1, hits give low values 1.02 | S. cerevisiae deletion strains, locus YNL233W, strain BNI4, hits give low values 0.99 | S. cerevisiae deletion strains, locus YNL248C, strain rpa49, hits give low values 0.976 | S. cerevisiae deletion strains, locus YNL250W, strain rad50, hits give low values 0.964 | S. cerevisiae deletion strains, locus YNL271C, strain bni1, hits give low values 0.986 | S. cerevisiae deletion strains, locus YNL298W, strain CLA4, hits give low values 0.982 | S. cerevisiae deletion strains, locus YNL307C, strain MCK1, hits give low values 0.989 | S. cerevisiae deletion strains, locus YNL322C, strain KRE1 (second series), hits give low values 0.955 | S. cerevisiae deletion strains, locus YNL322C, strain KRE1, hits give low values 0.986 and 1 | S. cerevisiae deletion strains, locus YNR049C, strain mso1, hits give low values 0.954 | S. cerevisiae deletion strains, locus YNR052C, strain pop2, hits give low values 0.974 | S. cerevisiae deletion strains, locus YOL006C, strain TOP1, hits give low values 0.921 | S. cerevisiae deletion strains, locus YOL012C, strain htz1 0.923 | S. cerevisiae deletion strains, locus YOL147C, strain pex11, hits give low values 0.99 | S. cerevisiae deletion strains, locus YOR001W, strain rrp6, hits give low values 0.998 | S. cerevisiae deletion strains, locus YOR061W, strain CKA2, hits give low values 0.949 | S. cerevisiae deletion strains, locus YOR069W, strain VPS5, hits give low values 0.987 | S. cerevisiae deletion strains, locus YOR070C, strain gyp1, hits give low values 0.991 | S. cerevisiae deletion strains, locus YOR080W, strain dia2, hits give low values 0.976 | S. cerevisiae deletion strains, locus YOR083W, strain WHI5 (second series), hits give low values 1.02 | S. cerevisiae deletion strains, locus YOR083W, strain WHI5, hits give low values 0.946 | S. cerevisiae deletion strains, locus YOR106W, strain vam3, hits give low values 0.93 | S. cerevisiae deletion strains, locus YOR136W, strain idh2, hits give low values 0.99 | S. cerevisiae deletion strains, locus YOR144C, strain elg1, hits give low values 0.999 | S. cerevisiae deletion strains, locus YOR184W, strain ser1, hits give low values 0.993 | S. cerevisiae deletion strains, locus YOR265W, strain rbl2, hits give low values 0.989 | S. cerevisiae deletion strains, locus YOR270C, strain vph1, hits give low values 0.929 | S. cerevisiae deletion strains, locus YOR290C, strain snf2, hits give low values 0.933 | S. cerevisiae deletion strains, locus YOR316C, strain cot1, hits give low values 0.978 | S. cerevisiae deletion strains, locus YPL051W, strain arl3, hits give low values 1.01 | S. cerevisiae deletion strains, locus YPL055C, strain LGE1, hits give low values 0.988 | S. cerevisiae deletion strains, locus YPL078C, strain atp4, hits give low values 0.963 | S. cerevisiae deletion strains, locus YPL106C, strain sse1, hits give low values 0.925 | S. cerevisiae deletion strains, locus YPL240C, strain hsp82, hits give low values 0.986 | S. cerevisiae deletion strains, locus YPL241C, strain CIN2, hits give low values 1.03 and 1 | S. cerevisiae deletion strains, locus YPR119W, strain clb2, hits give low values 0.991 | S. cerevisiae deletion strains, locus YPR141C, strain kar3, hits give low values 0.962 | S. cerevisiae deletion strains, locus YPR163C, strain tif3, hits give low values 1 | S. cerevisiae deletion strains, locus YPR167C, strain met16, hits give low values 0.972 | S. cerevisiae deletion strains, strain wtn01, hits give low values 0.984 | S. cerevisiae strains, strain wild type, hits give low values 0.993
